Here are results for 40 sequences from the supplement of paper PMC6555819.

One experiment concerns RARb:RXRa (NR concentration 270 nM, RXRa partner concentration 90 nM). Description: PBM binding z-score (relative to random genomic background probes); higher = stronger binding; sequences stand for … in GC…GCGATTGACAGCGTAGAATGAAGG
A digest of the protocol: (§1)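 The probes on custom Agilent 4×180K protein-binding microarrays were double-stranded, with 34-nt variable regions bearing direct-repeat seeds, single-nucleotide variants, half-site ablations and random human genomic background sequences. Incubation lasted 1 h with ligand-free nuclear receptor dimers in PBS pH 7.4, 2% milk, 0.02% Triton X-100, 1 mM DTT, 0.2 mg/mL BSA and 0.4 mg/ml salmon testes DNA. Antibodies against each partner (one per run) detected bound dimers, and fluorescence scans were regression-normalized. Binding z-scores take the random background probes as reference.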
GCGACTAGGGCATCAGCAGGTTACCATAACTTAA showed a PBM binding z-score of 1.13.

Sequence GATACAGTGTCAAGGCCAGAGTACGCGTATTGAT registered a PBM binding z-score of 1.46.

Regarding GCGACTGGGGCATCAGCAGGTTTCCATAACTTAA, the PBM binding z-score was determined as 0.524.

In the case of CCGACTGGGGCATAAGGTTACCCTAAGCCAGCCC, the PBM binding z-score worked out at 1.26.

AATACAGGGTCATCGTAGGCCAGCGTACGCACAG gave a PBM binding z-score of 4.55.

Sequence GCGACTGGGGCATCAGCAGATTACCATAACTTAA displayed a PBM binding z-score of 0.39.

On to GGACCGAGGGCAAAGTTGATAGCATCTGTCGACG, for which the PBM binding z-score is 2.4.

Turning to CGGACTAGGTCATTGACAGGACAGTGAATAGTAA, the PBM binding z-score amounted to 3.53.

Sequence CGTCAAAGTTTAACTAAGGTAACGTAAAGCACGC yielded a PBM binding z-score of 2.44.

ATATGTAGGTTAGCTGGGGTCATACAGACTAGGC yielded a PBM binding z-score of 3.13.

For GCGGCTAGGTCAACTGATGGTCAGCTAAAGCTCG, the PBM binding z-score came to 4.36.

For CAGCCTAGGTCATGGCCAGTATAGGAGGAACGTT, the PBM binding z-score is 3.99.

Sequence CCTAGTTGGTCAAGGCCACACACGCTATAGGTAC yielded a PBM binding z-score of 1.76.

Sequence CCTTACGGGTCAACGTTATAGCACGGGTGGTACG had a PBM binding z-score of 4.13.

In the case of TCTTGTAGATCAAACAGGTTAAGAAAGCCTGAGT, the PBM binding z-score was found to be 0.288.

CCTAGTTGGTCAGGAGGTCACACTCCGGATATGA displayed a PBM binding z-score of 3.72.

Turning to TCTAGCAGGCGAGAGGGTCACTCAAGAGGTACGG, the PBM binding z-score is 1.81.

Sequence CGAACGAGGGCATGAGTTGATAGCGAATGCCGAT displayed a PBM binding z-score of 1.97.

The sequence TCATATAGGTAAAAGGTGAAAGTAGGTGTGGTAA yielded a PBM binding z-score of 2.06.

ACAGACAGGTGAGTGAAGGTAGCTCAGCTGGACG: the PBM binding z-score came to 0.202.

For CAAACTAGGTCACAGAGGTCAAAGACCGTGCGTA, the PBM binding z-score is 5.37.

As for TGTCAAAGTTCAAAGGTAACGGAAGTATCCACAC, the PBM binding z-score was determined as 5.07.

In turn, CATTACGGGTCACGAGGTTATAGCACGACGAGCG displayed a PBM binding z-score of 4.68.

The sequence ATCTCTAGGTAAAGTTCAGTTAAAGATCGATAGA displayed a PBM binding z-score of 2.78.

In the case of CCTACGGGGCCATTCAGAGGTCATTGATCATATG, the PBM binding z-score turned out to be 3.55.

AGAATGAGGTTAATATCAGGGAAACAGAATACAT: the PBM binding z-score turned out to be 1.55.

CCGACTGGGCCAAGGTCATTGATCAGTCAAAGCA: the PBM binding z-score was 3.26.

The sequence CCTCAGAGGACAGAAGGTCAGAGCTGTCCGCTTT had a PBM binding z-score of 3.41.

CGAACTAGGTCATCCAGGAAAGTGAATACATTGA came in with a PBM binding z-score of 3.96.

Sequence ACTATTAGTTGAGACGAGTGCAACCGATAGGTTG showed a PBM binding z-score of 0.0996.

GCTTACGGGTCAAAGGTTATAGCGTGAATAGAAT showed a PBM binding z-score of 4.33.

Turning to ACTATTAGTTGACTTAGGGCAACCGGTACGACGC, the PBM binding z-score was determined as 1.14.

The sequence AGATTGAGGTTATACGTAGATCAGGGAAGAAAGT had a PBM binding z-score of 1.28.

As to CCTACTAGGTCAATGGTCAGCTAAAGCAGCTCGC, the PBM binding z-score amounted to 3.89.

ATCTGTAGGTAACAAGTTCAGTGAAAGAGAGGAC returned a PBM binding z-score of 1.63.

CAAACTAGGTCAACAGGTCAAAGTCCGCTTCCCG showed a PBM binding z-score of 4.81.

In turn, TCTCGGAGGACACGAAAGGTTAGAGCTCGACATC yielded a PBM binding z-score of 2.48.

The sequence GCTTGTATATCAAGGTTAAGAAAGACTAAGCTAA returned a PBM binding z-score of 1.03.

On to TCCGCTAGGTCAACGATGGTCAGCTAATCTGCTA, for which the PBM binding z-score turned out to be 4.13.

Sequence CCTATGAGTTGACCATAAGGGCAACCGAAGCTCG displayed a PBM binding z-score of 1.72.

The next experiment has as its system RARb homodimer (NR concentration 270 nM). The description is as above. The essentials: as §1
On to GCGACTAGGGCATCAGCAGGTTACCATAACTTAA, for which the PBM binding z-score was 0.836.

Regarding GATACAGTGTCAAGGCCAGAGTACGCGTATTGAT, the PBM binding z-score turned out to be 1.04.

With GCGACTGGGGCATCAGCAGGTTTCCATAACTTAA, the PBM binding z-score was determined as 0.345.

CCGACTGGGGCATAAGGTTACCCTAAGCCAGCCC had a PBM binding z-score of 1.42.

As to AATACAGGGTCATCGTAGGCCAGCGTACGCACAG, the PBM binding z-score turned out to be 3.68.

For GCGACTGGGGCATCAGCAGATTACCATAACTTAA, the PBM binding z-score amounted to 0.257.

GGACCGAGGGCAAAGTTGATAGCATCTGTCGACG: the PBM binding z-score worked out at 1.42.

Sequence CGGACTAGGTCATTGACAGGACAGTGAATAGTAA returned a PBM binding z-score of 2.48.

In turn, CGTCAAAGTTTAACTAAGGTAACGTAAAGCACGC came in with a PBM binding z-score of 1.7.

Regarding ATATGTAGGTTAGCTGGGGTCATACAGACTAGGC, the PBM binding z-score amounted to 3.9.

In the case of GCGGCTAGGTCAACTGATGGTCAGCTAAAGCTCG, the PBM binding z-score was found to be 3.7.

Take CAGCCTAGGTCATGGCCAGTATAGGAGGAACGTT: the PBM binding z-score stood at 3.01.

CCTAGTTGGTCAAGGCCACACACGCTATAGGTAC came in with a PBM binding z-score of 1.52.

Take CCTTACGGGTCAACGTTATAGCACGGGTGGTACG: the PBM binding z-score is 3.19.

TCTTGTAGATCAAACAGGTTAAGAAAGCCTGAGT came in with a PBM binding z-score of 0.167.

For the sequence CCTAGTTGGTCAGGAGGTCACACTCCGGATATGA, the PBM binding z-score was determined as 4.21.

In turn, TCTAGCAGGCGAGAGGGTCACTCAAGAGGTACGG displayed a PBM binding z-score of 2.17.

Regarding CGAACGAGGGCATGAGTTGATAGCGAATGCCGAT, the PBM binding z-score came out at 0.689.

TCATATAGGTAAAAGGTGAAAGTAGGTGTGGTAA had a PBM binding z-score of 2.04.

Turning to ACAGACAGGTGAGTGAAGGTAGCTCAGCTGGACG, the PBM binding z-score is -0.151.

CAAACTAGGTCACAGAGGTCAAAGACCGTGCGTA: the PBM binding z-score stood at 5.43.

TGTCAAAGTTCAAAGGTAACGGAAGTATCCACAC showed a PBM binding z-score of 3.76.

Turning to CATTACGGGTCACGAGGTTATAGCACGACGAGCG, the PBM binding z-score amounted to 4.22.

In the case of ATCTCTAGGTAAAGTTCAGTTAAAGATCGATAGA, the PBM binding z-score was found to be 2.73.

Take CCTACGGGGCCATTCAGAGGTCATTGATCATATG: the PBM binding z-score amounted to 4.27.

For the sequence AGAATGAGGTTAATATCAGGGAAACAGAATACAT, the PBM binding z-score is 0.835.

Regarding CCGACTGGGCCAAGGTCATTGATCAGTCAAAGCA, the PBM binding z-score came out at 3.28.

In the case of CCTCAGAGGACAGAAGGTCAGAGCTGTCCGCTTT, the PBM binding z-score amounted to 3.51.

CGAACTAGGTCATCCAGGAAAGTGAATACATTGA had a PBM binding z-score of 2.85.

For the sequence ACTATTAGTTGAGACGAGTGCAACCGATAGGTTG, the PBM binding z-score was -0.322.

For the sequence GCTTACGGGTCAAAGGTTATAGCGTGAATAGAAT, the PBM binding z-score was 3.29.

As for ACTATTAGTTGACTTAGGGCAACCGGTACGACGC, the PBM binding z-score turned out to be 1.12.

In turn, AGATTGAGGTTATACGTAGATCAGGGAAGAAAGT displayed a PBM binding z-score of 0.842.

CCTACTAGGTCAATGGTCAGCTAAAGCAGCTCGC had a PBM binding z-score of 3.28.

Regarding ATCTGTAGGTAACAAGTTCAGTGAAAGAGAGGAC, the PBM binding z-score is 2.16.

Take CAAACTAGGTCAACAGGTCAAAGTCCGCTTCCCG: the PBM binding z-score was 4.94.

With TCTCGGAGGACACGAAAGGTTAGAGCTCGACATC, the PBM binding z-score was 2.16.

As to GCTTGTATATCAAGGTTAAGAAAGACTAAGCTAA, the PBM binding z-score was 0.176.

Turning to TCCGCTAGGTCAACGATGGTCAGCTAATCTGCTA, the PBM binding z-score worked out at 3.45.

Sequence CCTATGAGTTGACCATAAGGGCAACCGAAGCTCG had a PBM binding z-score of 1.98.
